Source: PubChem
This excerpt belongs to a sample that is enriched for hits.
HT1080 IDH1KD tx: kills HT-1080 cells with IDH1 knockdown; HT-1080 IDH1 knockdown viability, ATP luminescence, 48 h; Potency, µM (highest dose often 46.1 µM), for the others: at the top dose activity, negative = toxicity, actives largely listed as cytotoxic; 2% of 360,000 active; AID 686971;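 note: potency is the fitted concentration of half-maximal effect; 0% = DMSO wells and -100% = cell-free medium wells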
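Assay cells: HT-1080 with IDH1 knockdown, 750 per well, RPMI/5% FBS. Exposure: 48 h at 37 °C following 2 h pre-incubation. Read: CellTiter-Glo luminescence; fitted concentration-response, curve class assigned.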
HT1080NT lethal: kills 2HG-producing HT-1080-NT fibrosarcoma cells. Potency, µM (doses to about 46.1 µM), inactives show at the top dose activity, negative = less viability, hits mostly cytotoxic. AID 686970. HT-1080-NT fibrosarcoma viability, CellTiter-Glo ATP luminescence, 48 h. 1.6% of 360,000 active;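 note: NT is the 2HG producing partner of a matched IDH1 knockdown line; potency is the fitted concentration of half-maximal effect; 0% = DMSO-treated cells and -100% = media-only wells without cells; nearly all actives have a fitted effect of over 55% in size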
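Fibrosarcoma NT cells, 750 per well in 5% FBS RPMI, were exposed to compound for 48 hours. Viability: CellTiter-Glo luminescence.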
ALOX12 inh: blocks human arachidonate 12S-lipoxygenase; P18054; 1.1% of 580,000 active; Potency, µM (doses to about 108 µM), for inactives: at the highest dose activity change, negative = inhibition, hits mostly inhibitors; purified 12hLO, xylenol orange hydroperoxide absorbance; note: potency is the fitted concentration of half-maximal effect
Target sequence (P18054 whole entry, looked up): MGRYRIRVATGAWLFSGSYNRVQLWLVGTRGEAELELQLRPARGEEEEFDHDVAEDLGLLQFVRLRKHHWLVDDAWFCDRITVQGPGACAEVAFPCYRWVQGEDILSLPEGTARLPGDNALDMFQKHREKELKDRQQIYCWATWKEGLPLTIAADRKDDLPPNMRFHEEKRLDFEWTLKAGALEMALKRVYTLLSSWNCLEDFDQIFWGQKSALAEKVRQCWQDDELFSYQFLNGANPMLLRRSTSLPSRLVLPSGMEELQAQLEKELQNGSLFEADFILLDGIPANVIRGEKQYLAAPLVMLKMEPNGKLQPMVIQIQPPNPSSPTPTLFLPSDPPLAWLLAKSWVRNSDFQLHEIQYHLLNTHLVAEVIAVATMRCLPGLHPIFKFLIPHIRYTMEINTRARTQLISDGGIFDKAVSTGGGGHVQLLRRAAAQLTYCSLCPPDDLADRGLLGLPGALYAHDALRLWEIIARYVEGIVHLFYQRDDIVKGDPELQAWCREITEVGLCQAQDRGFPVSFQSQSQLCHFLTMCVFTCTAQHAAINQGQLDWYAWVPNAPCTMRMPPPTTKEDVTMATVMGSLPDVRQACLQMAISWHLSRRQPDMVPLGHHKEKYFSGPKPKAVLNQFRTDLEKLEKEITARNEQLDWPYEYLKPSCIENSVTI
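Purified human 12hLO (150 nM final) in 25 mM Hepes, 0.01% Triton X-100, pH 7.0 was preincubated 15 min at room temperature with compound. Then 40 uM arachidonic acid was added, 30 min. Hydroperoxide was read by Fe-XO absorbance ratio 573/405 nm.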
TDP1 cell CPT: growth inhibition of DT40 Tdp1-/-;hTDP1 cells with camptothecin (screen for TDP1 inhibitors) | 12% of 420,000 active | chicken DT40 Tdp1-/-;hTDP1 cells + 20 nM CPT, ATP luminescence, 48 h | Potency, µM (highest dose often 46.2 µM), inactives show at the highest dose activity change, negative = growth inhibition, hits mostly inhibitors; note: potency is the fitted concentration of half-maximal effect; nearly all actives have a fitted effect of over 55% in size
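Chicken DT40 Tdp1-/- cells complemented with human TDP1, 400 cells/well, exposed to compounds plus 20 nM camptothecin for at least 48 h at 37 C; viability read as ATP content by CellTiter-Glo luminescence.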
DT40 TDP1 no CPT: qHTS for Inhibitors of human tyrosyl-DNA phosphodiesterase 1 (TDP1): qHTS in cells in absence of CPT. DT40 Tdp1-/- hTDP1 cells, no CPT, ATP luminescence, 48 h. Potency, µM (titrated, usually from 46.2 µM), for inactives: at the top dose activity change, negative = growth inhibition, most hits filed as inhibitors. 15% of 420,000 active; note: potency is the fitted concentration of half-maximal effect; nearly all actives have a fitted effect of over 55% in size
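Growth of hTDP1-complemented DT40 Tdp1-knockout cells is measured by ATP luminescence after at least 48 hr compound exposure at 37 °C, with DMSO substituting for the 20 nM CPT used in the parallel screen.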
IL-1B inflam inh: inflammasome signaling inhibition, IL-1 beta readout; THP-1 LPS/ATP IL-1B secretion, AlphaLISA, 16 h; hits give low values; activity change, % at 57.5 µM; 4.7% of 360,000 active; AID 743279; in the data active = activity change below about -50%; inconclusive = mostly about -30% to -49%
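Secreted IL-1B measured by AlphaLISA bead assay after 16 h compound exposure of THP-1 cells; compounds (final up to 57.5 uM) added 1 h before LPS (250 ng/mL) and ATP (1.25 mM) stimulation; lower signal means less secretion.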
Numbers without * were called inactive; ? = inconclusive; . = no result given; [ ] = dose if it differs, or a comment. Unless noted, calls come from the whole dose curve; as a rule, active = well fitted curve in the direction sought with a large enough effect; inconclusive = small, poorly fitted or top-dose-only effect, or another doubt; inactive = no such curve, though single readings can be large; an effect the other way counts as inactive or inconclusive. Unless noted, % is set by controls: 0 for no effect and ±100 for the full control effect.

SMILES | HT1080 IDH1KD tx | HT1080NT lethal | ALOX12 inh | TDP1 cell CPT | DT40 TDP1 no CPT | IL-1B inflam inh
COc1ccc(-c2cc(N3CCN(C(=O)c4ccc(C)nc4)CC3)n[nH]2)cc1 | . | . | -2% | . | . | .
CCCCC(=NCCc1c(C)[nH]c2ccccc12)C1=C(O)CC(c2ccccc2)CC1=O (stereo unspecified) | 9.2µM* | ? | -6% | 5.8µM* | 5.2µM* | ?
COc1ccc(N2CCN(C(=O)COc3ccc(S(=O)(=O)N4CCOCC4)cc3C)CC2)cc1 | -12% | -7% | -1% | ? | 23µM* | -2
COc1ccc(CN2C(=O)COC[C@H]2C(=O)NCCc2c[nH]c3ccccc23)c(OC)c1 | . | . | 20% | . | . | .
O=C(O)CCCCCN1C(=O)/C(=C/c2cn(-c3ccccc3)nc2-c2cccs2)SC1=S | ? | ? | ? | -40% | 15µM* | -21
CC(=O)Nc1ccc(NC(=O)CCc2ncc(-c3ccc(Cl)cc3)o2)cc1 | . | . | -76% | . | . | .
CCN(CC)S(=O)(=O)c1cccc(NC(=O)c2ccc(Sc3nncn3C)c([N+](=O)[O-])c2)c1 | 1% | 5% | -5% | 16µM* | 23µM* | -9
O=c1oc(CCCO)cc2ccc(C#CC3(O)CCCCC3)cc12 | 2% | -4% | 18% | ? | 18µM* | 26
O=C(c1ccc(CC2CCN(C(=O)c3nccc4ccccc34)CC2)cc1)N1CCOCC1 | . | . | 23% | . | . | .
O=C1NC(c2cccc(Br)c2)=N/C1=C\c1ccco1 | 0% | -1% | 45µM* | ? | -12% | 80
CC(NC(=O)NCCNc1cnccn1)c1ccc(C#N)cc1 (stereo unspecified) | . | . | -29% | . | . | .
COc1ccc(-c2noc(CN(C(C)C)S(=O)(=O)c3ccc(Br)cc3)n2)cc1 | . | . | -31% | ? | 23µM* | .
NC(=S)N/N=C/c1ccc(Br)o1 | 1% | 2% | -12% | -20% | -15% | -11
O=C(Cc1ccc(S(=O)(=O)N2CCOCC2)s1)Nc1cc(Cl)ccc1Cl | -13% | -7% | 0% | 4% | -15% | -57*
Cc1c(Cc2ccccc2)c(=O)oc2cc(OCC(=O)NCC(O)c3ccccc3)ccc12 (stereo unspecified) | -4% | ? | 2% | ? | 18µM* | 10
Cc1ccc(-c2nc3n(n2)C(c2ccccc2C)C=C(c2ccc(Cl)cc2)N3)cc1 (stereo unspecified) | . | . | -10% | ? | 23µM* | .
O=C(Nc1cccc(-c2nc3ccccc3s2)c1)C1CCN(C(=O)c2ccco2)CC1 | . | . | -7% | . | . | .
[2H]c1c([2H])c([2H])c(C(=O)c2sc(N3CCCCCC3)nc2-c2ccccc2)c([2H])c1[2H] | -25% | -25% | 0% | ? | 16µM* | -14
COc1cc(SC#N)ccc1N=Cc1c(C)[nH]n(-c2ccc(Cl)cc2)c1=O | -9% | -15% | -16% | 2.6µM* | 3.7µM* | ?
O=C(CCN1C(=O)/C(=C/c2ccco2)SC1=S)Nc1ccc(O)cc1C(=O)O | -3% | 0% | ? | -7% | -9% | 1
Cc1ccc(C)c(N(C)C(=O)COc2cc(=O)n(C)c3ccccc23)c1 | 3% | -2% | 263% | ? | ? | 0
C[C@@H]1CN([C@@H](C)CO)C(=O)c2cc(-c3ccccc3F)cnc2O[C@H]1CN(C)Cc1cccc(F)c1 | -7% | -13% | 0% | ? | 23µM* | -22
Cc1ccn2c(NC3CCCCC3)c(-c3ccc(C)o3)nc2c1 | -24% | ? | . | 16µM* | 11µM* | .
O=C(CN(Cc1ccccc1)C(=O)c1cc2c(s1)CCC2)NCc1cccs1 | -7% | -1% | 0% | -24% | ? | ?
CCc1ccc(NC(=O)Cn2c(-c3ccccc3)nc(C)c(CCO)c2=O)cc1 | . | . | -1% | . | . | .
CCOC(=O)/C(=C\Nc1ccc(OC(F)(F)F)cc1)Sc1ncc(C(F)(F)F)cc1Cl | -8%[9.24 µM] | 9% | 0% | 16µM* | 12µM* | -12
O=[N+]([O-])c1cccc(-n2nc(-c3ccccc3)c3cnc4cc(C(F)(F)F)ccc4c32)c1 | . | . | -17% | . | . | .
CCOC(=O)c1c(NC(=O)c2cc(C)oc2C)sc(C(=O)Nc2ccc(Cl)cc2)c1C | 1% | 0% | 186%[57.4 µM] | 8.9µM* | 5.6µM* | 6
